From PubChem BioAssay (Tox21) come the findings set out here.

A number with no mark means an inactive call. Records with an inconclusive call do not appear. The source made the active and inactive calls. Unless noted, calls come from the whole dose curve.

Test [1] is described as follows: Nuclear factor erythroid 2-related factor 2/antioxidant responsive element (Nrf2/ARE) small molecule agonists: qHTS cell viability counter screen in human keratinocytes (AID 1919968; active = well fitted curve in the direction sought with a large enough effect in the repeat runs; an effect the other way counts as inactive or inconclusive; note: nearly all actives have a fitted effect of over 55% in size). The procedure, abridged:
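Viability counter-screen: KeratinoSens reporter cells, DMSO-delivered compounds, 23 h at 37 C, CellTiter-Fluor fluorescence.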

A short description of test [2]: Nuclear factor erythroid 2-related factor 2/antioxidant responsive element (Nrf2/ARE) small molecule agonists: luciferase reporter gene qHTS assay in human keratinocytes (AID 1919969; note: nearly all actives have a fitted effect of over 35% in size). (In general: In a reporter assay the amount or activity of a reporter protein is the signal.)
In test [3] the target is Gonadotropin-releasing hormone receptor (Homo sapiens) (UniProt P30968). As to the kind of experiment: Human gonadotropin-releasing hormone receptor (GnRHR) small molecule agonists, calcium flux assay in GnRHR-HEK293 cells (AID 1920063). Note: nearly all actives have a fitted effect of over 35% in size. The procedure, abridged:
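Tox21-format agonist screen using human GnRHR-expressing HEK293 cells and a fluorescent calcium dye; kinetic 3-min fluorescence reading after compound addition, 15-point concentration series run in triplicate.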
On the technique in general: A change in cytosolic calcium serves as a functional read-out for many receptors and channels.

The target in test [4] is KiSS-1 receptor (Homo sapiens) (UniProt Q969F8). The test is described as follows: Human kisspeptin (KISS1R) small molecule agonists, calcium flux assay in KISS1R-HEK293 cells (AID 1920064; active = well fitted curve in the direction sought with a large enough effect in the repeat runs; an effect the other way counts as inactive or inconclusive). In short, it runs like this:
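Intracellular calcium mobilization in KISS1R-HEK293 cells was recorded by fluorescence (Ex/Em 480/540) for 3 min following compound addition to cells pre-loaded 1 h with calcium dye.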

The nature of test [5]: G protein-coupled receptor (GPCR) small molecule agonists, calcium flux assay: HEK293 wild type cell line counter screen (AID 1920065). The procedure, abridged: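 In this agonist-mode screen, ATP is the positive control and DMSO the vehicle. Cells grow 18 h before a 1 h dye incubation at 37 C; signal is taken at Ex/Em 480/540 over 3 min.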
Test [6] in a line: p53 small molecule agonists, cell-based qHTS assay with human liver microsomes (AID 1963577).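 Note: p53 response element beta-lactamase reporter cells with liver microsomes plus NADPH.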 The procedure, abridged:
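With metabolic activation: human liver microsomes (0.5 mg/mL final) plus NADPH (0.5 mg/mL final) added alongside compounds to p53RE-bla cells; 16 h 37 C exposure; beta-lactamase read by LiveBLAzer fluorescence.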

The nature of test [7]: p53 small molecule agonists, cell-based qHTS assay with rat liver microsomes (AID 1963578). In short, it runs like this: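 Metabolic activation by rat liver microsomes and NADPH, each 0.5 mg/mL final, added right after compounds to p53RE-bla reporter cells (4,000/well, plated 5 h earlier). 16 h at 37 C, then LiveBLAzer substrate for 2 h at room temperature in the dark; fluorescence read-out.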
(In general: Quantitative high-throughput screening tests each substance at several concentrations.)

Test [8] is described as follows: p53 small molecule agonists, cell-based qHTS assay with human liver microsomes: qHTS cell viability counter screen (AID 1963579). Note: nearly all actives have a fitted effect of over 45% in size. The procedure, abridged:
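Metabolic activation used human liver microsomes and NADPH, both 0.5 mg/mL final, over 16 hours at 37 C on p53RE-bla cells (4,000/well). Cytotoxicity measured by CellTiter-Glo luminescence, 30 min at room temperature.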

A short description of test [9]: p53 small molecule agonists, cell-based qHTS assay with rat liver microsomes: qHTS cell viability counter screen (AID 1963580). Note: nearly all actives have a fitted effect of over 45% in size. In short, it runs like this:
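p53RE-bla HCT-116 cells were exposed 16 h at 37 C to compounds with rat liver microsomes (0.5 mg/mL) and NADPH (0.5 mg/mL). Viability was measured in the same wells as ATP content by CellTiter-Glo luminescence.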

Test [10] is described as follows: p53 small molecule agonists, cell-based qHTS assay: qHTS cell viability counter screen (AID 1963581). Note: nearly all actives have a fitted effect of over 45% in size. The procedure, abridged: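 Compounds are pinned onto HCT-116 p53RE-bla cells and left 16 h at 37 C. Following the reporter FRET read, ATP is quantified by CellTiter-Glo luminescence after 30 min at room temperature.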
The nature of test [11]: p53 small molecule agonists, cell-based qHTS assay (AID 1963582; active = well fitted activation curve with a large enough effect in the signal ratio in the repeat runs, not every such curve was filed as active; the % refers to the signal ratio). The procedure, abridged:
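Agonist activity was scored from beta-lactamase FRET fluorescence in p53RE-bla cells treated 16 h at 37 C with compounds in DMSO, substrate incubation being 2 h at room temperature.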

The target of test [12] is 5-hydroxytryptamine receptor 2A (Homo sapiens) (UniProt P28223). As to the kind of experiment: 5-hydroxytryptamine receptor 2A (HTR2A) small molecule antagonists, cell-based qHTS assay (AID 1963586). Note: nearly all actives have a fitted effect of over 45% in size. In short, it runs like this:
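Antagonist-mode intracellular calcium assay: DOI (4 nM) added after 5 min compound pre-incubation at room temperature to dye-loaded HTR2A-CHO cells. Fluorescence followed for 3 min, sampled every second.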

Test [13] has the same target. The test is described as follows: 5-hydroxytryptamine receptor 2A (HTR2A) small molecule agonists, cell-based qHTS assay (AID 1963587). Note: nearly all actives have a fitted effect of over 30% in size. Note: potency is the fitted concentration of half-maximal effect. The procedure, abridged: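 CHO cells stably expressing human HTR2A, plated 18 h, loaded with calcium dye 1 h at 37 C. Agonist mode: compounds added and intracellular calcium fluorescence recorded kinetically for 2 min at 1 sec intervals.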

The target in test [14] is Muscarinic acetylcholine receptor M1 (Homo sapiens) (UniProt P11229). As to the kind of experiment: Cholinergic receptor muscarinic 1 (CHRM1) small molecule antagonists, cell-based qHTS assay (AID 1963588). Note: nearly all actives have a fitted effect of over 40% in size. Note: potency is the fitted concentration of half-maximal effect. The procedure, abridged:
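CHRM1-CHO calcium-flux assay, antagonist mode. Cells were seeded 18 h, dye-loaded 1 h at 37 C and given compound for 5 min at RT, then acetylcholine was added at 50nM. FDSS fluorescence was read 3 min; 15 concentrations, three runs.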

Test [15] shares this target. As to the kind of experiment: Cholinergic receptor muscarinic 1 (CHRM1) small molecule agonists, cell-based qHTS assay (AID 1963589). Note: nearly all actives have a fitted effect of over 35% in size. The procedure, abridged: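 Stable CHRM1-CHO cells (human receptor) were incubated 18 h, dye-loaded for 1 h at 37 C and exposed to test compounds for agonist activity, with calcium-dependent fluorescence followed kinetically.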
Test [16] is described as follows: cAMP Responsive Elements (CRE) small molecule agonists, cell-based qHTS assay (AID 1963590). In short, it runs like this: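 FRET-based beta-lactamase readout (LiveBLAzer B/G, 2 h RT) quantified CRE activation in HEK 293T CRE-bla cells after 3 h treatment with DMSO-dissolved compounds.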
A short description of test [17]: cAMP Responsive Elements (CRE) small molecule antagonists, cell-based qHTS assay (AID 1963591; active = well fitted inhibition curve with a large enough effect in the signal ratio in the repeat runs, not every such curve was filed as active; the % refers to the signal ratio). In short, it runs like this:
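qHTS in CRE-bla HEK 293T cells: compound in DMSO, then 0.25 uM NKH477 (final), 3 h at 37 °C/5% CO2; beta-lactamase FRET read-out after 2 h substrate incubation.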

In test [18] the target is Beta-2 adrenergic receptor (Homo sapiens) (UniProt P07550). The test is described as follows: Adrenergic beta2 receptor (ADRB2) small molecule antagonists, cell-based qHTS assay (AID 1963592). Note: series mostly up to about 92 µM; nearly all actives have a fitted effect of over 50% in size. The procedure, abridged: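 Cells (CHO, stable ADRB2 overexpression) incubated 18-20hr at 37C; compounds added from DMSO; agonist mix (1nM isoproterenol, 100uM IBMX, 25uM Ro-20-1724) added; 0.5hr RT; d2-cAMP and anti-cAMP-cryptate added; 1hr RT; 665/615 nm read.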
Sequence of Beta-2 adrenergic receptor (Homo sapiens) (P07550 whole entry, looked up): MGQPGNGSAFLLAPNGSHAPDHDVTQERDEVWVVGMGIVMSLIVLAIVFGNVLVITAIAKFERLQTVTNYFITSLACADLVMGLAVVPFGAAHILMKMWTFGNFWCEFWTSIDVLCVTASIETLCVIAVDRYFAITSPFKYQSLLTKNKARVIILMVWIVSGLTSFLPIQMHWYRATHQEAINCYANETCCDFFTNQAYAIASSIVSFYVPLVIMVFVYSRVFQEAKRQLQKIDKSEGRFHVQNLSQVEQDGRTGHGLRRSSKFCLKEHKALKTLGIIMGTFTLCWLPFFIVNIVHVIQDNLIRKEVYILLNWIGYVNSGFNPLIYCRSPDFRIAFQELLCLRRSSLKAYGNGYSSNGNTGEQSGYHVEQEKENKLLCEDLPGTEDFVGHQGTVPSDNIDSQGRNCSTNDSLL

Test [19] has as its target D(2) dopamine receptor (Homo sapiens) (UniProt P14416). As to the kind of experiment: Dopamine D2 receptor (DRD2) small molecule agonists, cell-based qHTS assay (AID 1963594). Note: nearly all actives have a fitted effect of over 35% in size. The procedure, abridged:
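HEK293 cells stably expressing human DRD2, pre-treated with PDE inhibitor Ro20-1724 (0.1 mM final) and compound 10 min at room temperature, then stimulated with NKH477 (200nM […]) for 30 min. cAMP read by HTRF (665/620 nm).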

Test [20] shares this target. As to the kind of experiment: Dopamine D2 receptor (DRD2) small molecule antagonists, cell-based qHTS assay (AID 1963595; active = well fitted inhibition curve with a large enough effect in the signal ratio in the repeat runs, with a control signal flat; the % refers to the signal ratio). The procedure, abridged:
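In this cell-based antagonist screen, compounds act for 10 min at room temperature before a 30 min challenge with 12 nM quinpirole and 200 nM NKH477. cAMP is quantified by HTRF competition in DRD2-HEK293 cells containing 0.1 mM Ro20-1724.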
% is set by controls: 0 for no effect and ±100 for the full control effect.

Sequence of Gonadotropin-releasing hormone receptor (Homo sapiens) (P30968 whole entry, looked up): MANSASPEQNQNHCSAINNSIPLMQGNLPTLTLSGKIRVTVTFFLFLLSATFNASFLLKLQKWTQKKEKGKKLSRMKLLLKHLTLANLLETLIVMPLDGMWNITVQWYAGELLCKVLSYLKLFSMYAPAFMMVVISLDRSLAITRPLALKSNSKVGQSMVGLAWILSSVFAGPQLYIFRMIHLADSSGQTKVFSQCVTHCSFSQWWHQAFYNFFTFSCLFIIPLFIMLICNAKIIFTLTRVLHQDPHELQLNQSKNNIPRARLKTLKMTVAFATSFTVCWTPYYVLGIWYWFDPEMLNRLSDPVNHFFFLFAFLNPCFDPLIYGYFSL
Sequence of 5-hydroxytryptamine receptor 2A (Homo sapiens) (P28223 whole entry, looked up): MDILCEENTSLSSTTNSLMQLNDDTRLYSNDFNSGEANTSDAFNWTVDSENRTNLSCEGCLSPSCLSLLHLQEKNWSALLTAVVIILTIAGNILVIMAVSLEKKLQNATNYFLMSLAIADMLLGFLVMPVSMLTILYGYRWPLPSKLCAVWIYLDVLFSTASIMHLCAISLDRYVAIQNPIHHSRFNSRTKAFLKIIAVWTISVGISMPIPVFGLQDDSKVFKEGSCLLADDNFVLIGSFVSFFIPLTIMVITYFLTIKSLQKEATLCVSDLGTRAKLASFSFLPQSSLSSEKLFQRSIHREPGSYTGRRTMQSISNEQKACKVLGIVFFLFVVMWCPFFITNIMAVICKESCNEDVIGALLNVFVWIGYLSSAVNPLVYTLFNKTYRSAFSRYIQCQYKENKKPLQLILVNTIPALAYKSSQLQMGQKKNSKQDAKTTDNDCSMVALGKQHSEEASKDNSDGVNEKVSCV
Sequence of D(2) dopamine receptor (Homo sapiens) (P14416 whole entry, looked up): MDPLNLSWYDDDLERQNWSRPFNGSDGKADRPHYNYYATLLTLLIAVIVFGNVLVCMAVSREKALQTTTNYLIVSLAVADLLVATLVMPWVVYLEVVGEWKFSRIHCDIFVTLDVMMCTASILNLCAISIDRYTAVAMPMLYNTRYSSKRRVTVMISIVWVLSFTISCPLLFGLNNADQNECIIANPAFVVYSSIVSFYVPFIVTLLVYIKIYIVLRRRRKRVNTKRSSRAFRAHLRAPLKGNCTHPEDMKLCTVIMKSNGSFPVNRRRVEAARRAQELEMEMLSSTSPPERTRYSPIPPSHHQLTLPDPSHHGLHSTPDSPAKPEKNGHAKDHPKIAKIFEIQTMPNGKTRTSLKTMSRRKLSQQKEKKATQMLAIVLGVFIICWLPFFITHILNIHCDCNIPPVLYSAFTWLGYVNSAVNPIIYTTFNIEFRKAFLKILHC
Sequence of KiSS-1 receptor (Homo sapiens) (Q969F8 whole entry, looked up): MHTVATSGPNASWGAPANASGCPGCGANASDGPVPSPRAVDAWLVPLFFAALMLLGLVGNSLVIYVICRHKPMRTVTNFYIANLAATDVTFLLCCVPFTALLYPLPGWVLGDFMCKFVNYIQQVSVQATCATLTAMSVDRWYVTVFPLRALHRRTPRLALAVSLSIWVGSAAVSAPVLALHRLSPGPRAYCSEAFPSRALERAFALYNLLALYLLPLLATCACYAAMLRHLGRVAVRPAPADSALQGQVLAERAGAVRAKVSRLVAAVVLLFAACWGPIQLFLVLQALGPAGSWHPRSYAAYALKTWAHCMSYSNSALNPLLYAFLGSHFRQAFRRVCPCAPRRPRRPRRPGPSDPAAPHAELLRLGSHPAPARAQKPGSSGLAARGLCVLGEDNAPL
Sequence of Muscarinic acetylcholine receptor M1 (Homo sapiens) (P11229 whole entry, looked up): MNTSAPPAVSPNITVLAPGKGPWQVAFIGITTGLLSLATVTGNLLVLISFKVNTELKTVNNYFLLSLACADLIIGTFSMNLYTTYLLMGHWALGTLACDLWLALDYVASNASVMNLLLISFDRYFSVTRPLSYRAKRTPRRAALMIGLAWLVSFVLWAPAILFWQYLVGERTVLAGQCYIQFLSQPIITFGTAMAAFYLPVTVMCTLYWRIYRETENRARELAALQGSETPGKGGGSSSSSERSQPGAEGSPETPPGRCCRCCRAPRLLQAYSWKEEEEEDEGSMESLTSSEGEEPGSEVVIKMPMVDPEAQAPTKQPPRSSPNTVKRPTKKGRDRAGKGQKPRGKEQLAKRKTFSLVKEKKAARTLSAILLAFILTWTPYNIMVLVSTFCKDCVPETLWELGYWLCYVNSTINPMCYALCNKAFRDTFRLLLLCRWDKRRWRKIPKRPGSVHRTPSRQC

As for `CC(C)(C)OOC(C)(C)C`, the Potency entry in test [1], in test [2], in test [3], in test [4], in test [5] and in [6] was “inactive” in each case. Moreover, the Potency entry in [7], in test [8], in test [9], in [10], in test [11] and in test [12] was “inactive” throughout. The Potency result in test [13], in [14], in test [15], in test [16], in [17] and in test [18] was “inactive” each time. In [19], the Potency result is “inactive”.
Turning to `CCCCOP(=O)(CCCC)OCCCC`, the Potency entry in test [1], in test [2], in test [3], in [4], in test [5] and in test [6] was “inactive” in each case. For the same compound, the Potency result in test [7], in test [8], in test [9], in test [10], in test [11] and in [12] was “inactive” each time. Besides, the Potency result in test [14], in test [15], in test [16], in test [17], in [18] and in [19] was “inactive” each time. Moreover, the Potency entry in [20] is “inactive”. The Potency in [13] is 19.5 µM (active).
Turning to `CCCC(=O)Cl`, the Potency result in test [1], in test [2], in [3], in [4], in test [5] and in [6] was “inactive” each time. The Potency result in [7], in [8], in test [9], in test [10], in test [11] and in [12] was “inactive” throughout. For the same compound, the Potency result in test [13], in [14], in test [15], in test [16], in test [17] and in test [18] was “inactive” throughout. Besides, the Potency result in test [19] was “inactive”.
Consider `CC(C)CON=O`, for which the Potency result in [1], in test [2], in test [3], in test [4], in test [5] and in test [6] was “inactive” in each case. The Potency result in test [7], in test [9], in test [10], in test [11], in test [12] and in [13] was “inactive” throughout. Moreover, the Potency entry in test [14], in test [15], in test [16], in [17] and in test [18] was “inactive” each time. In test [8], the activity change, negative = cytotoxicity is -1.64% [at 13.5 µM].
`CN1C(=O)NC(=O)C(C)(C2=CCCCC2)C1=O` (stereo not given): the Potency result in test [1], in test [2], in [3], in test [4], in test [5] and in test [6] was “inactive” each time. For the same compound, the Potency entry in test [7], in test [8], in test [9], in test [10], in [11] and in test [12] was “inactive” each time. In addition, the Potency result in test [13], in test [14], in test [15], in [16], in test [17] and in [18] was “inactive” each time. In addition, the Potency result in [19] and in test [20] was “inactive” each time.
For `CC(C)[N+](C)(CCC(C(N)=O)(c1ccccc1)c1ccccc1)C(C)C`, the Potency entry in test [1], in [2], in test [3], in test [4], in test [5] and in [6] was “inactive” in each case. Further, the Potency result in test [7], in test [8], in test [9], in [10], in test [11] and in test [12] was “inactive” in each case. Also, the Potency result in test [13], in [15], in [16], in [17], in test [18] and in test [19] was “inactive” each time. Further, the Potency entry in [20] is “inactive”. Besides, the Potency in test [14] is 0.0023 µM (active).
Consider `Nc1nc(=S)[nH][nH]1`, for which the Potency entry in test [1], in [2], in test [3], in test [4], in test [5] and in [6] was “inactive” throughout. The Potency result in [7], in test [8], in test [9], in test [10], in test [11] and in [12] was “inactive” in each case. The Potency result in test [13], in [14], in test [15], in test [16], in [17] and in test [18] was “inactive” each time. Besides, in [19], the Potency entry was “inactive”.
With `[N-]=[N+]=[N-]`, the Potency result in test [1], in [2], in test [3], in test [4], in test [5] and in test [6] was “inactive” each time. Further, the Potency entry in [7], in test [8], in test [9], in [10], in test [11] and in [12] was “inactive” each time. The Potency result in test [13], in test [14], in test [15], in test [16], in [17] and in [18] was “inactive” each time. In addition, the Potency entry in test [19] and in test [20] was “inactive” each time.
